Rows were chosen to be rich in hits. Some 7% of all compounds tested hit in one or more screens of this group.
BAZ2B inh = qHTS Assay for Inhibitors of BAZ2B | Bromodomain adjacent to zinc finger domain protein 2B (Homo sapiens), Q9UIF8 | AlphaScreen BAZ2B-H3K14Ac peptide displacement | Potency, µM (highest dose often 114 µM), hits mostly inhibitors | 360,000 tested, 4.4% active | AID 504333, 2011; also: nearly all actives have a fitted effect of over 60% in size
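AlphaScreen displacement: compounds (up to 110uM) incubated 30 min at room temperature with a preformed 50 nM BAZ2B/50 nM biotinylated H3K14Ac peptide complex in PBS pH 7.4 with Tween-20. Donor and acceptor beads at 10 ug/mL final added, 20 min light-protected before reading.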
JMJD2A Tudor inh = qHTS Assay for Inhibitors of JMJD2A-Tudor Domain. AlphaScreen JMJD2A-Tudor / H3K4me3 peptide binding. Potency, µM (doses to about 114 µM), most hits filed as inhibitors. 390,000 tested, 4.4% active. AID 504339, 2011; also: nearly all actives have a fitted effect of over 50% in size
PLK1 PBD inh = qHTS for Inhibitors of PLK1-PDB (polo-like kinase 1 - polo-box domain): Primary Screen | 360,000 tested, 2.8% active | Potency, µM, actives largely listed as inhibitors | Plk1 PBD binding of FITC phosphopeptide, fluorescence polarization; also: series mostly up to about 57 µM; nearly all actives have a fitted effect of over 65% in size
PI5P4Ka inh = qHTS for Inhibitors of phosphatidylinositol 5-phosphate 4-kinase (PI5P4K). PI5P4Kalpha enzyme, ADP-Glo luminescence, 60 min; hits give low values. 330,000 tested, 1.2% active. max response, %. Phosphatidylinositol 5-phosphate 4-kinase type-2 alpha (Homo sapiens), P48426; active = max response of -50% or lower; inconclusive = between -30% and -50%; inactive = -30% or higher; also: value at the top dose of about 77 µM
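Human PI5P4Kalpha with substrate in 0.038 M HEPES pH 7.4, 0.28 mM EGTA, 0.1% CHAPS, 5% DMSO; reaction started with 5 microM ATP (final), 60 min at room temperature. ADP formed read by ADP-Glo luminescence.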
KAT2A inh = qHTS Assay for Inhibitors of GCN5L2. GCN5L2 HAT assay, ThioGlo1 CoA-SH fluorescence. Potency, µM (highest dose often 58.9 µM), usual class: inhibitors. AID 504327, 2011. Histone acetyltransferase KAT2A (Homo sapiens), Q92830. 390,000 tested, 0.21% active
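qHTS, 1536-well. 20nM enzyme, pH 7.5 HEPES/EDTA/Tween-20 buffer; 15 min compound preinc., RT. Start: 75uM H3(1-25), 70uM AcCoA, 50uM ThioGlo1. Read Ex340/Em540 at t=0 (autofluorescence flag) and t=20 min.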
HP1b binding inh = HTS for Inhibitors of HP1-beta Chromodomain Interactions with Methylated Histone Tails | Chromobox protein homolog 1 (Homo sapiens), P83916 | AID 540317, 2011 | Potency, µM (titrated, usually from 114 µM), most hits filed as inhibitors | AlphaScreen HP1-beta / biotin-H3K9me3 peptide binding | 390,000 tested, 0.56% active; also: nearly all actives have a fitted effect of over 70% in size
Target sequence (P83916 whole entry, looked up): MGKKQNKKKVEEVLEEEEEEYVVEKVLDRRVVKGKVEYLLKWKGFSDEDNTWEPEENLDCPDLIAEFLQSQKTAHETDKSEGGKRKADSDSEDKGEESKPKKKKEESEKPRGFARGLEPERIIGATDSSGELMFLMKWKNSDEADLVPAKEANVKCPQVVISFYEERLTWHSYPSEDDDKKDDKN
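Compound inhibition of the preformed complex between 50 nM HP1-beta and 50 nM biotinylated H3K9me3 peptide was read by AlphaScreen. Buffer was PBS pH 7.4 with 0.01% Tween-20. Incubations ran 30 min at room temperature, with 10 ug/mL donor/acceptor beads.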
Of the large screens only hits and unclear results are named; the others gave an inactive call. Unless noted, calls follow the shape of the dose curve; as a rule, active = well fitted curve in the direction sought with a large enough effect; inconclusive = small, poorly fitted or top-dose-only effect, or another doubt; inactive = no such curve, though single readings can be large; an effect the other way counts as inactive or inconclusive.

C#CCOCCOCCOCCNc1nc(N2CCOCC2)nc(N2CCN(C(=O)[C@H](CO)n3cc([C@@H](N)C(C)C)nn3)CC2)n1	none (no result: BAZ2B inh)
CCCCOc1ccc(CN2CCSCC2)cc1	JMJD2A Tudor inh 28.2µM, HP1b binding inh inconclusive
COc1ccc(NC(=O)CSc2nc3c(c(=O)[nH]2)CN(Cc2ccccc2)CC3)cc1Cl	none (no result: PLK1 PBD inh, PI5P4Ka inh)
COc1cc(/C=C2/S/C(=N/S(=O)(=O)Cc3ccccc3)NC2=O)c([N+](=O)[O-])cc1OC	BAZ2B inh inconclusive, PLK1 PBD inh 24µM, PI5P4Ka inh inconclusive
COc1cc2c3nnc(-c4ccc(F)cc4)c-3cn(Cc3ccccc3F)c2cc1OC	PLK1 PBD inh inconclusive (no result: BAZ2B inh)
Cc1cccc(CN(C(=S)Nc2c(C)cccc2C)c2cccnc2)c1	BAZ2B inh 79.4µM
CC[C@]1(C(=O)OC)[C@H]2C(=O)N(C)C(=O)[C@H]2[C@H]2CN=C(SCc3ccc(C(=O)OC)cc3)N21	none (no result: BAZ2B inh)
O=C(/C=C/c1ccco1)NCC1OCCc2ccccc21 (stereo not drawn)	BAZ2B inh 45µM, JMJD2A Tudor inh 50µM, PLK1 PBD inh inconclusive, PI5P4Ka inh -70, HP1b binding inh 32µM
CC1(C(=O)Nc2ccc3c(c2)OCO3)CCN1C(=O)Cc1cccc2ccccc12 (stereo not drawn)	none (no result: BAZ2B inh, JMJD2A Tudor inh, KAT2A inh, HP1b binding inh)
Cc1cc2occ(CC(=O)N(C)CC(=O)Nc3ccccc3Br)c2cc1C	none
O=S(=O)(c1cccc(Cl)c1)c1nnn2c1nc(NC1CCCCCC1)c1sccc12	none (no result: PLK1 PBD inh, PI5P4Ka inh)
Cc1cc2nc(N3C(=O)CNC3=S)sc2cc1C	BAZ2B inh 45µM
CC(C(=O)Nc1ccccc1)C(=O)Nc1ccccc1	none
Cc1ccc(C)c(N2CCN(C(=O)Nc3cn(CC(C)C)c(=O)c4ccccc34)CC2)c1	none (no result: PLK1 PBD inh, PI5P4Ka inh)
CN1CCc2c(sc3c2C(=O)NC(c2ccc(-c4cccc(Cl)c4)o2)N3)C1 (stereo not drawn)	BAZ2B inh 40µM, JMJD2A Tudor inh 50µM, HP1b binding inh inconclusive
O=C(c1ccco1)[C@@H]1[C@@H]2C(=O)N(c3ccccc3)C(=O)[C@@H]2C2c3ccccc3C=CN21 (stereo partly drawn)	BAZ2B inh 79µM, JMJD2A Tudor inh 50µM, PLK1 PBD inh inconclusive (no result: PI5P4Ka inh)
CC1CCCCN1C(=O)COC(=O)C1CCN(S(=O)(=O)c2c(Cl)cccc2Cl)CC1 (stereo not drawn)	none
C[C@H]1CCC[C@@]2(O[C@@H](CCO)C[C@@H](O)[C@@H]2O)O1	none
O=C(/C=C/NCc1cccnc1)c1ccc(Br)cc1	none (no result: BAZ2B inh, KAT2A inh)
CCC(=O)Nc1nnc(SCC(=O)N2c3ccccc3CC2C)s1 (stereo not drawn)	none
O=C(O)COc1ccccc1/C=N/NC(=O)c1cccc(S(=O)(=O)N2CCOCC2)c1	BAZ2B inh inconclusive, JMJD2A Tudor inh 39.8µM, PI5P4Ka inh inconclusive
Cc1ccc(-n2nc3c(=O)n(CC(=O)NC4CCCCC4)nc(C)c3c2C)cc1	none
Cc1ccc(NC(=S)N2CCC(c3ccc(C)cc3)C2)cc1 (stereo not drawn)	PLK1 PBD inh 21µM
CS(=O)(=O)N1CCN(S(=O)(=O)c2ccccc2[N+](=O)[O-])CC1	PLK1 PBD inh inconclusive
COc1ccc(C2=NN(CN3C(=O)C(=O)c4ccccc43)C(c3cccc([N+](=O)[O-])c3)C2)cc1 (stereo not drawn)	JMJD2A Tudor inh inconclusive
CCCCN(C)CCCNC(=O)C1CCC(CNS(=O)(=O)c2c(C)cc(C)cc2C)CC1 (stereo not drawn)	PLK1 PBD inh 21µM
COc1ccc(NC(=O)C2CC(c3ccccc3O)=NO2)cc1OC (stereo not drawn)	none
O=S1(=O)CCOCCN1Cc1ccc(Cl)cc1Cl	none (no result: JMJD2A Tudor inh, PLK1 PBD inh, PI5P4Ka inh, HP1b binding inh)
COc1cccc2cc(C(=O)C3=C(O)C(=O)N(CCN4CCOCC4)C3c3cccs3)oc12 (stereo not drawn)	JMJD2A Tudor inh 79µM
CCOC(=O)N(C)c1c(CC)nc2c(OCCOc3ccccc3)cccn12	none (no result: BAZ2B inh, JMJD2A Tudor inh, KAT2A inh, HP1b binding inh)
C[C@H]1CN([C@@H](C)CO)S(=O)(=O)c2ccc(C#Cc3cccnc3)cc2O[C@@H]1CN(C)C(=O)Nc1ccc2c(c1)OCO2	none (no result: BAZ2B inh, JMJD2A Tudor inh, KAT2A inh, HP1b binding inh)
COc1ccc(N2CCN(C(=O)c3oc4ccccc4c3NC(=O)CCc3cc(OC)no3)CC2)cc1	BAZ2B inh inconclusive, JMJD2A Tudor inh 45µM
Cc1ccc(NC(=S)NNC(=S)NCc2ccccc2)cc1	JMJD2A Tudor inh inconclusive, PLK1 PBD inh 29.9µM, PI5P4Ka inh inconclusive
CN(C)S(=O)(=O)N1CCC(Oc2ccc(C(=O)N3CCCCCCC3)cc2)CC1	BAZ2B inh 56.2µM

Assay outcomes as filed in PubChem.
